# High-throughput results deposited in PubChem by several laboratories.
# CYP2C19 act – cytochrome P450 2C19 (human) activation | P33261 | recombinant CYP2C19, luciferin-H EGE luminescence; hits give high values; 0 = fully inhibited enzyme, 1 = untreated enzyme | activation factor at 5 µM | 96,000 tested, under 10 active;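 active = activation factor of at least 2 at 5 µM in the primary screen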;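 also: 0 = wells with 2.5 mM tranylcypromine and 1 = vehicle-only wells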
# CYP2C9 act – increases human cytochrome P450 2C9 activity | P11712 | 96,000 compounds, 1.4% hits | recombinant CYP2C9, luciferin-H conversion, luminescence; hits give high values; factor 1 = untreated enzyme, 0 = blocked | activation factor at 5 µM;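 active = activation factor of 2 or more for CYP2C9 at a 5 µM dose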;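 also: 0 = sulfaphenazole-blocked wells and 1 = vehicle-only wells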
# Target sequence (P11712 whole entry, looked up): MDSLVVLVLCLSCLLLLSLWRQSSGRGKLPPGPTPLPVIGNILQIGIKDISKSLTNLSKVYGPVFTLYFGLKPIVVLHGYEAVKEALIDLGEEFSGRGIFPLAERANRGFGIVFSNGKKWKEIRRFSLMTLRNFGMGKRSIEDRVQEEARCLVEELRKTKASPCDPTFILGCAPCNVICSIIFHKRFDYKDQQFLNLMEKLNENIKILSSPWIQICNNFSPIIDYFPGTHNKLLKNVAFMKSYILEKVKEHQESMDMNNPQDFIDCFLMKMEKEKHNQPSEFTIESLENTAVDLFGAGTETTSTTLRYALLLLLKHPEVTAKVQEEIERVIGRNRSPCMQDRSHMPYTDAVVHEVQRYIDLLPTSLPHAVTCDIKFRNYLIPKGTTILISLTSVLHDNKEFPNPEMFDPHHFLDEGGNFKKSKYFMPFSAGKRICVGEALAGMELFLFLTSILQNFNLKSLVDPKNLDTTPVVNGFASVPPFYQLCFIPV
# CYP2C9 inh – blocks human cytochrome P450 2C9; CYP2C9 Supersomes, luciferin-H conversion, luminescence; inhibition, % at 5 µM; 96,000 compounds, 20% hits; AID 777;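 active = blocking of liver enzyme CYP2C9 beyond about 50% at 5 µM, limit read from the data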
# CYP2C19 inh – inhibitors of human CYP2C19. P33261. CYP2C19 Supersomes, luciferin-H EGE luminescence, 30 min. inhibition, % at 5 µM. 96,000 compounds, 21% hits. AID 778;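 active = CYP2C19 inhibition above a set limit at 5 µM in the primary screen, cut at about 50% in these data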;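 also: plate controls were negative control wells for no effect and 2.5 mM tranylcypromine positive control for full effect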
# Cav3 T inh – inhibitors of human Cav3.2 T-type calcium channel | Cav3.2-expressing cells, Fluo-4 calcium fluorescence FDSS; hits give low values | AID 449739 | O95180 | B-score at 10 µM | 100,000 compounds, 4% hits;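 active = single-dose well whose peak fluorescence ratio is a statistical outlier from its plate by either plate-standardised score or position-corrected B-score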
# * = called active by the depositor; x = no result given. Only some compounds are listed: those with a hit (about 27% of all), similar ones and a draw of the others.
SMILES,CYP2C19 act,CYP2C9 act,CYP2C9 inh,CYP2C19 inh,Cav3 T inh
C=CCn1cc(/C=N\NC(=O)c2cc3c(ccc4ccccc43)o2)c2ccccc21,0.8,0.4,62*,17,0.03
COc1ccc(-n2nc3c(c2NC(=O)c2c(-c4ccccc4Cl)noc2C)CS(=O)(=O)C3)cc1,0.5,0.2,82*,50,x
CSc1ccccc1-n1nnnc1SCC(=O)Nc1ccccc1C,0.1,3.3*,-232,87*,0.52
Cc1ccc(C(=O)N2CCOCC2)cc1S(=O)(=O)Nc1cccc(C)c1C,x,x,x,x,1.9
S=c1[nH]nc(-c2ccncc2)n1Cc1ccccc1,1.1,0.7,31,-6,0.48
COc1ccc(CCNc2oc(Cc3ccccc3)nc2C#N)cc1OC,0.3,0.5,50*,75*,-1.5
COc1ccc(CC(=O)Nc2oc(-c3ccccc3)c(-c3ccccc3)c2C#N)cc1OC,x,x,x,x,-5.6*
O=C(Cc1cccc2ccccc12)N/N=C/c1ccc(Sc2cccc3cccnc23)o1,0.5,0.2,82*,53*,x
O=C(NCc1ccco1)C1CCCN(S(=O)(=O)c2cccc3nsnc23)C1 (stereo unspecified),0.7,1.1,-8,30,0.31
CCOc1ccc(N2C(=O)C(c3ccccc3)=C(c3nc4ccccc4s3)C2NC(C)=O)cc1 (stereo unspecified),1,0.7,26,-4,-0.014
COC(=O)c1ccccc1NC(=O)CSc1n[nH]c(CC(C)C)n1,0.1,1.5,-50,86*,-0.079
COc1cc(N2C(=O)CSC23C(=O)Nc2ccccc23)cc(OC)c1OC (stereo unspecified),0.8,0.8,19,21,1.2
O=S(=O)(c1ccc(F)cc1)N1CCC(N2CCCCCC2)CC1,0.9,0.8,20,11,0.3
CCC(CC)C(=O)Nc1cccc(C(=O)NCc2ccco2)c1,0.8,0.7,33,23,-1.8
c1ccc(CN2CCN(c3nc(-c4ccccc4)nc4ccccc34)CC2)cc1,0.9,0.7,29,8,-0.3
O=C(c1cccc(F)c1)N1CCN(Cc2c[nH]c3ccccc23)CC1,0.6,0.9,12,37,0.66
N#Cc1nc(-c2ccco2)oc1NCCc1ccccc1,0,0.2,75*,96*,-1.6
COc1ccc(Br)cc1C1N2CC3(C)CN1CC(C)(C2)C3=O (stereo unspecified),0.2,1.1,-5,77*,0.66
O=C(Nc1cccnc1)c1cc(-c2ccc3c(c2)OCO3)on1,1,1,3,3,0.044
COc1cccc(/C=N/n2cncn2)c1OCC#N,0.2,0.7,25,78*,0.25
CC1=C(C(=O)OCC2CCCO2)C(c2ccncc2)C2=C(CC(C)(C)CC2=O)N1 (stereo unspecified),0.4,0.8,22,57*,0.44
O=S(=O)(NCC(c1cccnc1)N1CCN(c2ccc(F)cc2)CC1)c1cccs1 (stereo unspecified),0.1,0.4,58*,88*,1.1
CC1=C(C(=O)Nc2cccc(C)n2)C(c2ccc3c(c2)OCO3)C2=C(CC(c3ccco3)CC2=O)N1 (stereo unspecified),0.1,0.1,94*,86*,-2.5
CCCCNc1nc(-c2ccccc2)c(C(=O)OCC)cc1C#N,0.7,0.4,56*,31,-4.2
Cc1ccc2c(c1)N(C(C)C(=O)NCCc1ccccc1)C(=O)CO2 (stereo unspecified),0,0.7,34,97*,-0.0045
SMILES,CYP2C19 act,CYP2C9 act,CYP2C9 inh,CYP2C19 inh,Cav3 T inh
CCCN1/C(=C2/SC(=S)N(CC)C2=O)C=Cc2ccccc21,0.6,0.9,8,37,0.19
COC(=O)c1ccccc1NC(=O)C1CCN(S(C)(=O)=O)CC1,1,1.3,-31,2,-0.046
O=C(NCCN1CCOCC1)Nc1ccccc1,1,0.9,14,2,x
CCCN(CCC)C(=S)NC(=O)c1ccc(Cl)cc1Cl,0.5,0.8,19,47,-0.54
O=C(CCCCn1c(=S)[nH]c2ccsc2c1=O)NCc1ccco1,0.7,0.3,67*,33,0.4
CCN1c2ccccc2-c2nc3ccccc3n2C1c1ccco1 (stereo unspecified),0.7,0.4,59*,28,x
CSCCC(NC(=O)C1CC1)c1nc2ccccc2[nH]1 (stereo unspecified),0.9,0.9,6,13,-0.071
N#Cc1ccccc1CSc1nc(O)cc(=O)[nH]1,1,1.1,-10,0,0.64
